# Source: PubChem (several laboratories)
# An excerpt weighted towards active compounds, which were near 3.2% of everything screened.
# Y pestis TopoI = Yersinia pestis topoisomerase I inhibitors, primary screen, biochemical, cleavage product accumulation, plate reader, single point; DNA topoisomerase I (Yersinia pestis CO92); Y. pestis Topo-I cleavage product accumulation; activity, % at 10 µM; 360,000 compounds, 0.064% hits; in the data active means activity above about 50%, passing the limit was not always enough
# GDH-TPI counter = GDH-TPI coupling enzyme inhibitors, primary screen, artefact control for M. tuberculosis FBA inhibitor project, biochemical, absorbance, full deck | GDH-TPI coupled enzyme counterscreen, NADH absorbance | inhibition, % at 4.8 µM | 360,000 compounds, 1.2% hits; in the data active means inhibition above about 30%;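 further: 0% = DMSO wells and 100% = wells lacking the enzyme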
# TcdB inh = TcdB glycohydrolase inhibitors, primary screen, biochemical, single point, plate reader | inhibition, % at 9.99 µM | 350,000 compounds, 0.24% hits | TcdB glycohydrolase enzymatic assay | Toxin B (Clostridioides difficile), P18177 | AID 652162, 2013; in the data active means inhibition above about 10%
# PrPC TRFRET = inhibitors of human cell surface prion protein PrPC, primary screen, cell-based, TR-FRET; 370,000 compounds, 0.43% hits; TR-FRET read-out; inhibition, % at 13.8 µM; AID 720596, 2013; in the data active means inhibition above about 24%; further: 0% = median of the test wells and 100% = reference compound wells
# Mtb FBA inh = Mtb FBA enzyme inhibitors, primary screen, biochemical, fluorescence, strain H37Rv | Fructose-bisphosphate aldolase (Mycobacterium tuberculosis (strain ATCC 25618 / H37Rv)), … | 360,000 compounds, 2.3% hits | inhibition, % at 1 µM | purified M. tuberculosis FBA, fluorescence read-out; in the data active means inhibition above about 27%;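 further: 0% = vehicle and 100% = reference inhibitor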
# PrPC confirm = confirmation of inhibitors of cell surface human prion protein, confirmation, cell-based, TR-FRET. shares compounds with PrPC TRFRET. cell surface PrPC level. inhibition, % at 13.8 µM. 1,500 compounds, 65% hits; in the data active means inhibition above about 25%
# LD9 cytotox = cytotoxicity in LD9 cells, cytotoxicity control for cell surface PrPc inhibitor project, cell-based, luminescence, high throughput; shares compounds with PrPC TRFRET; luminescence viability; inhibition, % at 13.8 µM; 1,500 compounds, 29% hits; in the data active means inhibition above about 9.5%
# * marks the source's active call; other numbers are inactive results; · = no result given.
SMILES,Y pestis TopoI,GDH-TPI counter,TcdB inh,PrPC TRFRET,Mtb FBA inh,PrPC confirm,LD9 cytotox
Cn1cccc1/C=N\NC(=O)Cc1ccc(Br)c2ccccc12,32.8,15.6,·,30.5*,-3.2,35.5*,-0.4
COc1ccc2c(Cl)c(C(N)=O)sc2c1,2.8,-2.0,·,78.6*,-1.8,99.5*,1.6
COC(=O)[C@]1(CC(C)C)N[C@H](c2ccc(-c3ccc(F)cc3)cc2)[C@@H]2C(=O)N(C)C(=O)[C@@H]21,21.9,3.1,0.6,-5.0,2.5,·,·
CCc1ccc(C(=O)NNc2ccc(Cl)cc2)cc1,-0.3,-10.2,-6.4,30.8*,-4.5,42.9*,3.0
Cc1nn(C)c(C)c1/C=C(/C(=O)C(C)(C)C)n1cncn1,-0.5,12.3,0.1,14.1,-2.1,·,·
CC(C)c1ccccc1-n1c(SCC(=O)N2CCc3ccccc3C2)nc2ccccc2c1=O,24.2,2.1,-0.2,33.9*,-1.2,36.3*,35.0*
O=c1nc(N/N=C/c2ccccn2)cn[nH]1,-1.6,24.9,-3.9,24.9*,-1.2,23.1,9.5*
C[C@H]1CN([C@@H](C)CO)C(=O)c2cccc(N(C)C)c2O[C@H]1CN(C)S(=O)(=O)c1ccc(F)cc1,·,·,-0.5,·,·,·,·
CCCc1ccc(C(=O)NNc2cc(Cl)ccc2Cl)cc1,-8.6,-8.3,0.8,24.9*,1.4,27.1*,5.0
C[C@@H]1CN([C@H](C)CO)C(=O)c2ccccc2-c2ccccc2CO[C@H]1CN(C)S(=O)(=O)c1cn(C)cn1,·,·,0.8,·,·,·,·
CC(C)Oc1ccc(CNC(=O)c2ccc3c(c2)N(C)CCS3)cc1,11.6,3.9,-0.9,25.4*,140.4*,44.1*,-4.3
COc1ccc2c3c(n(C)c2c1)[C@H](CO)N(C(=O)C1CCCC1)CC31CCN(Cc2cccc(F)c2)CC1,·,·,-0.8,·,·,·,·
COc1ccccc1CNc1nc(Nc2cccc(-c3cnco3)c2)c2sccc2n1,-17.1,7.5,0.3,25.4*,1.2,33.2*,34.8*
CC=Cc1ccc2n(c1=O)C[C@@H]1[C@@H](CO)[C@H](C(=O)NCc3ccccc3)N(C)[C@H]21 (mixture of isomers),·,·,0.0,·,·,·,·
COc1cccc(-c2ccc3c(c2)O[C@@H](CN(C)C)[C@@H](C)CN([C@@H](C)CO)S3(=O)=O)c1,·,·,1.1,·,·,·,·
O=C(C[C@H]1CC[C@@H]2[C@H](COC[C@@H](O)CN2Cc2nccs2)O1)NCc1ccc(F)cc1,·,·,-0.5,·,·,·,·
Cc1noc(C)c1NC(=O)Nc1ccc2c(c1)CC(=O)N([C@@H](C)CO)C[C@@H](C)[C@@H](CN(C)CC1CCCCC1)O2,·,·,0.3,·,·,·,·
CCOc1cccc2sc(N(CCN(C)C)C(=O)/C=C/c3cccs3)nc12,-9.2,4.3,·,·,-6.2,·,·
COc1cc(C(=O)Nc2ccc3c(c2)OCO3)ccc1-n1cnnn1,3.1,7.8,·,44.6*,2.7,32.1*,-0.6
Cc1ccc(CN2CC(C(=O)Nc3ccc(C)c(S(=O)(=O)N4CCCCC4)c3)CC2=O)cc1 (configuration not stated),13.9,6.6,0.4,2.6,2.6,·,·
C[C@@H]1CN([C@H](C)CO)C(=O)c2cc(-c3cccc(C(=O)N(C)C)c3)cnc2O[C@H]1CN(C)C,·,·,1.7,·,·,·,·
COc1cc2oc3ccc(C#Cc4ccc(N)cc4)cc3c(=O)c2cc1OC,-12.5,23.5,1.0,25.6*,8.0,33.3*,10.0*
CC(=O)NC[C@H]1[C@H](c2ccc(-c3ccccc3)cc2)[C@H](CO)N1C(=O)C1CCC1,·,·,-1.3,·,·,·,·
C#CCn1cc(/C=N/Nc2nc3ccccc3[nH]2)c2ccccc21,-17.6,11.4,·,36.4*,3.7,9.8,19.0*
COCC#Cc1ccc2c(c1)O[C@@H](CN(C)S(=O)(=O)c1ccc(C)cc1)[C@H](C)CN([C@@H](C)CO)S2(=O)=O,·,·,-1.8,·,·,·,·
SMILES,Y pestis TopoI,GDH-TPI counter,TcdB inh,PrPC TRFRET,Mtb FBA inh,PrPC confirm,LD9 cytotox
COc1ccc(S(=O)(=O)N(C)C[C@H]2Oc3ccc(NC(=O)CCC(F)(F)F)cc3C(=O)N([C@@H](C)CO)C[C@H]2C)cc1,·,·,-0.1,·,·,·,·
Cc1ccc(NC(=O)c2c(C(F)(F)F)nn(C)c2SCc2cccc(C(F)(F)F)c2)cc1C,22.8,8.9,·,30.0*,-0.4,24.7*,9.4*
O=C(C1CCCC1)N1CC(=O)N2[C@H](CO)[C@@H](c3ccc(Br)cc3)[C@H]2C1,·,·,-0.9,·,·,·,·
COc1ccc(C(=O)Nc2cccc(C(=O)NCc3ccco3)c2)cc1,0.4,-8.8,3.4,27.1*,-2.0,19.9,5.0
N#C[C@H]1[C@@H](c2ccccc2C2=CCCC2)[C@H](CO)N1C(=O)C1CCOCC1,·,·,-2.3,·,·,·,·
Cc1ccc(Sc2c(O)c3ccccc3n(C)c2=O)cc1,0.1,0.9,-1.9,44.7*,3.7,59.1*,-10.8
Cc1nn(Cc2ccc(Cl)c(Cl)c2)c(C)c1NC(=O)c1cc(CC(C)C)on1,29.2,-0.9,0.9,48.8*,-0.6,51.0*,0.6
Cc1noc(C)c1S(=O)(=O)Nc1ccc2c(c1)C(=O)N([C@H](C)CO)C[C@@H](C)[C@H](CN(C)S(=O)(=O)c1c(C)noc1C)OCCCC[C@@H](C)O2,·,·,0.2,·,·,·,·
COc1ccc(C(=O)Nc2ccc(-c3cn4ccsc4n3)cc2)cc1S(=O)(=O)N1CCOCC1,14.3,17.5,·,77.4*,-0.2,51.4*,-2.6
C[C@H]1CN([C@@H](C)CO)C(=O)c2cc(NC(=O)Cc3ccccc3)ccc2O[C@H]1CN(C)C,·,·,-0.6,·,·,·,·
Cc1cc(Br)c(OCc2ccc(C(=O)N/N=C/c3ccc[nH]3)cc2)c(Br)c1,-4.9,6.0,0.4,26.5*,-0.4,51.5*,65.2*
CCOCc1nc(N)nc(N)c1-c1cccc(Cl)c1,-4.8,-3.1,3.9,26.1*,-1.1,-2.3,1.8
C[C@@H]1CN([C@H](C)CO)C(=O)Cc2cc(NC(=O)Nc3ccc4c(c3)OCO4)ccc2O[C@@H]1CN(C)Cc1ccc(C(=O)O)cc1,·,·,-0.8,·,·,·,·
CC(=O)c1sc(NC(=O)CCOc2ccccc2)nc1C,-3.1,1.6,·,35.5*,-0.3,40.8*,-6.3
CCC(=O)N1C[C@H](C)[C@H](OC)CN(C)C(=O)c2cc(NC(=O)C3CCCCC3)ccc2OC[C@H]1C,·,·,-0.3,·,·,·,·
O=C(Nc1ccc([N+](=O)[O-])cc1)Nn1cnnc1,2.8,27.8,2.0,36.6*,2.3,-0.6,0.7
C[C@@H]1CN([C@H](C)CO)C(=O)c2cc(-c3cccnc3)cnc2O[C@H]1CN(C)C(=O)C1CCC1,·,·,1.3,·,·,·,·
